# Screening results as filed in PubChem BioAssay.
# Sampled rows, rich in hits. Any-hit rate of the full collection: about 3.3%.
# RE007 growth inh – less growth of the S. pombe RE007 Vpr strain; Potency, µM (top dose mostly 92.2 µM), without a hit: at the top dose activity change, negative = less growth, actives largely listed as inhibitors; S. pombe RE007 Vpr strain, BacTiter-Glo ATP luminescence, 24 h; AID 651644; hit rate 0.21% among 360,000; active means well fitted falling curve with a large enough effect; inconclusive means small, poorly fitted or top-dose-only effect; inactive means no such curve, though single readings can be large or run the other way; further: on the % scale 0 is the no-effect control and ±100 the full control effect; nearly all actives have a fitted effect of over 50% in size
#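 Fission yeast strain RE007, carrying one chromosomally integrated HIV-1 vpr copy, was seeded at OD 0.01 in PMG+AL medium with 23 nL pinned compound. After 24 h at 30 °C and 99% humidity, viability was read by BacTiter-Glo luminescence.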
# Sm TGR inh – blocks Schistosoma mansoni thioredoxin glutathione reductase; purified TGR, DTNB reduction, TNB absorbance 405 nm; hit rate 3% among 360,000; Potency, µM (titrated, usually from 114 µM), without a hit: at the highest dose activity change, negative = inhibition, actives largely listed as inhibitors; Q962Y6; further: on the % scale 0 is the no-effect control and ±100 the full control effect; nearly all actives have a fitted effect of over 60% in size
#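 TGR 20 nM + NADPH 100 uM (dispensed conc.), cpd preinc 15 min RT; start with NADPH (500 uM addition) then DTNB (15 mM addition). Kinetic TNB absorbance, 405 nm filter. Four-parameter Hill fit across titration.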
# Tb PYK inh – blocks Trypanosoma brucei pyruvate kinase; Potency, µM (top dose mostly 76.8 µM), for the others: top-dose activity, negative = inhibition, most hits filed as inhibitors; TbPYK enzyme, Kinase-Glo Plus ATP luminescence, 45 min; AID 624173; Q57TT1; hit rate 0.12% among 410,000; further: on the % scale 0 is the no-effect control and ±100 the full control effect; nearly all actives have a fitted effect of over 50% in size
#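 ADP (130 uM final) triggers the TbPYK reaction after compound addition; incubation is 45 min at room temperature. Kinase-Glo Plus is then added and luminescence imaged. Normalized data are fitted to concentration-effect curves.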
# AmpC inh detg – blocks E. coli AmpC beta-lactamase in detergent assay. AmpC hydrolysis of nitrocefin, absorbance 480 nm, 0.01% Triton. Potency, µM (titrated, usually from 114 µM), without a hit: at the highest dose activity change, negative = inhibition, most hits filed as inhibitors. hit rate 0.041% among 370,000;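 further: 0% = no-compound wells and -100% = no-enzyme wells; nearly all actives have a fitted effect of over 25% in size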
# Target sequence (P00811 whole entry, looked up): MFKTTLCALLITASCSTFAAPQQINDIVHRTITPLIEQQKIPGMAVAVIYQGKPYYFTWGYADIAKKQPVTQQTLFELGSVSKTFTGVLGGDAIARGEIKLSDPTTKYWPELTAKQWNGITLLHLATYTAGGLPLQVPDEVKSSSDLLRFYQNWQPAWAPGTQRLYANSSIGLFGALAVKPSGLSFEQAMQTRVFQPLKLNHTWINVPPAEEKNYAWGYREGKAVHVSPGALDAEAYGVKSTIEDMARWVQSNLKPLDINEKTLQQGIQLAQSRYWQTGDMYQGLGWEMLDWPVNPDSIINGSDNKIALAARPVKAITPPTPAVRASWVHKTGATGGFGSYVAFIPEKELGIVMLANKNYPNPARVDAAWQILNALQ
#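 AmpC (5.3 nM in the dispensed reagent) in 20 mM phosphate pH 7.0 with 0.01% (detergent screen) or 0.0001% Triton X-100 was preincubated with compounds for 15 min at room temperature. Nitrocefin was then added from an 800 uM solution, and hydrolysis was followed at 480 nm.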
# SARS PLP yeast – SARS-CoV PLP inhibition in yeast; S. cerevisiae expressing SARS-CoV PLpro, growth rescue; Potency, µM (series often up to 32.9 µM), inactives show at the highest dose activity, positive = growth rescue, usual class: activators; hit rate 0.19% among 330,000; calls by dose curve; further: 0% is about no effect; nearly all actives have a fitted effect of over 55% in size
# AmpC no deterg – blocks E. coli AmpC beta-lactamase in detergent-free assay; P00811; AmpC nitrocefin hydrolysis, absorbance 480 nm, 0.0001% Triton; Potency, µM (series often up to 57.1 µM), for the others: top-dose activity change, negative = inhibition, hits mostly inhibitors; hit rate 0.52% among 330,000;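 further: plate controls were no compound for no effect and no enzyme for full effect; nearly all actives have a fitted effect of over 20% in size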
#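 AmpC (5.3 nM in the dispensed reagent) in 20 mM phosphate pH 7.0 with 0.01% (detergent screen) or 0.0001% Triton X-100 was preincubated with compounds for 15 min at room temperature. Nitrocefin was then added from an 800 uM solution, and hydrolysis was followed at 480 nm.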
# * marks the source's active call; other numbers are inactive results; ? = inconclusive; / = no result given; ! = not confirmed by another sample; [ ] = remark or other dose. Unless noted, the call rests on the fitted dose curve; in most records, active means well fitted curve in the direction sought with a large enough effect; inconclusive means small, poorly fitted or top-dose-only effect, or another doubt; inactive means no such curve, though single readings can be large; an effect the other way counts as inactive or inconclusive. Potency means the concentration at half of the fitted maximal effect.
SMILES,RE007 growth inh,Sm TGR inh,Tb PYK inh,AmpC inh detg,SARS PLP yeast,AmpC no deterg
O=C(Cn1c(=O)nc(-c2ccccc2)c2ccccc21)NCCc1ccc(Cl)cc1,/,4%,2%,8%,/,/
CCOc1ccc(C(=O)N/N=C/c2ccc(-c3ccc(S(=O)(=O)Nc4ncccn4)cc3)o2)cc1,-6%,-8%,-6%,2%,0%,-13%
Cc1nc(SCC(=O)NCc2ccco2)nc(C)c1C,31%,22µM*,-6%,4%,1%,-9%
CC(C#Cc1c([C@@H](C)Oc2ccccc2)nnn1Cc1ccccc1)Oc1ccccc1 (stereo not given in full),-4%,7.9µM*,0%,-8%,-1%,-22%
O=C(CN1C(=O)/C(=C/c2ccco2)SC1=S)Nc1ccc(O)c(C(=O)O)c1,1%,14µM*,-4%,-5%,1%,-31%
Cn1c(-c2ccc(S(=O)(=O)N3CCCC3)cc2)csc1=Nc1ccc(Cl)c(Cl)c1,/,8.9µM*,2%,11%,/,/
Cc1cc(C(=O)N(C)CC(=O)Nc2ccc(Cl)c(C(F)(F)F)c2)no1,3%,-6%,-3%,?,3%,-22%
COc1ccc(CNC(=S)Nc2ccc(Br)cc2)cc1,0%,-21%,2%,-10%,10%,-24%
CCc1ccc2oc(-c3ccc(C)c(NC(=O)c4cc([N+](=O)[O-])ccc4N4CCOCC4)c3)nc2c1,/,1%,4%,1%,/,/
CCCC1c2ccc(C)n2CCN1C(=O)Nc1ccccc1Cl (stereo not given),-8%,35µM*,-6%,-13%,-4%,-15%
Cc1ccc([N+](=O)[O-])c(Oc2ncnc3c2oc2ccccc23)c1,/,2%,0%,-9%,/,/
O=C(CCc1ccc(S(=O)(=O)NCCc2ccccc2)cc1)NCc1ccco1,15%,45µM*,-8%,9%,-16%,-10%
Cc1cc(F)ccc1S(=O)(=O)NCC(c1ccco1)S(=O)(=O)c1cccs1 (stereo not given),/,0.1µM*,-1%,13%,/,/
COc1cc(C(C[N+](=O)[O-])c2c(C)cc3ccccn23)ccc1O (stereo not given),?,18µM*,?,-6%,-7%,11%
CCCSc1nnc(N2C(=O)CC(c3ccsc3)C3=C2CCCC3=O)s1 (stereo not given),0%,2%,3%,?,-2%,4.5µM*
COc1cccc(N2CC(NC(=O)c3ccc(S(=O)(=O)N4CCOCC4)cc3)CC2=O)c1 (stereo not given),/,-4%,-4%,-1%,/,/
COc1ccc(OC)c(CCNC(=O)c2cc3c(=O)n(C)c4ccccc4c3n2C)c1,/,-2%,-5%,6%,/,/
CCCC(=O)N1c2nc(C(C)C)nn2C2(CCCCC2)[C@@H]2CCCC[C@@H]21,/,-4%,1%,14%,/,/
Cc1cc2nc(-c3ccc[nH]c3=O)n(Cc3ccc(F)cc3)c2cc1C,9%,0%,6%,-8%,2%,54%
COc1ccc(-c2ccc(CCC(=O)O)n2-c2ccccc2O)cc1,-20%,28µM*!,-2%,8%,-2%,-25%
Nn1cnc2scc(-c3ccco3)c2c1=O,-12%,35µM*,2%,6%,0%,-16%
CC1(C)CC/C(=C\c2ccc(Cl)cc2)C1(O)Cn1cncn1 (stereo not given),/,/,-6%[157 µM],/,/,/
COc1ccc(/C=N/NC(=S)Nc2ccccc2)cc1COc1ccccc1F,/,0%,/,-4%,2%,14µM*
Cc1ccc(N(Cc2cc3ccccc3[nH]c2=O)C(=O)c2ccco2)c(C)c1,5%,-15%,-6%,-9%,1%,-40%
COc1ccc(C(C[N+](=O)[O-])c2c(-c3ccccc3)cc3ccccn23)cc1OC (stereo not given),?,7.9µM*,-6%,-4%,/,/
Cc1cc(C)n(Cc2ccc(Cl)cc2Cl)c(=O)c1S(=O)(=O)c1ccccc1,4%,10%,3%,4%,3%,0.16µM*
